Where “and” joins values, the source holds several entries; their conditions need not be identical. Equal entries are not always repeated. Calls of active or inactive are those of the source. The calls were made as follows: active = hit-call score of the fitted dose curve at least 0.9, where 1 is the maximum; inactive = score below 0.9.
read-out: CD69, CD69 (gene 969); experiment: BSK_SAg_CD69: BioMAP Diversity Plus: SAg Assay for CD69 Biomarker Activity (AID 2283089); conditions: primary human HUVEC with PBMC; actives raise or lower the signal
Protocol: BSK_SAg is a cell-based, multiplexed-readout assay that uses umbilical vein endothelium and peripheral blood mononuclear cells, a human vascular primary cell co-culture, with measurements taken at 24 hours after chemical dosing in a 96-well plate.BSK_SAg_CD69 is one of 10 assay component(s) measured or calculated from the BSK_SAg assay. It is designed to make measurements of enzyme-linked immunosorbent assay, a form of binding reporter, as detected with fluorescence intensity signals by Enzyme-linked immunosorbent assay technology.Data from the assay component BSK_SAg_CD69 was analyzed into 1 assay endpoint. This assay endpoint, BSK_SAg_CD69, was analyzed with bidirectional fitting relative to DMSO as the negative control and baseline of activity. Using a type of binding reporter, gain or loss-of-signal activity can be used to understand changes in the signaling as they relate to the gene CD69. Furthermore, this assay endpoint can be referred to as a primary readout, because this assay has produced multiple assay endpoints where this one serves a signaling function. To generalize the intended target to other relatable targets, this assay endpoint is annotated to the cytokine intended target family, where the subfamily is inflammatory factor.
The levels of cell surface (or secreted, indicated by the prefix "s") biomarker endpoints were measured by ELISA. Overt cytotoxicity to cells in confluent adherent cultures (all systems other than the BT system) was assessed by measuring total protein levels using sulforhodamine B (SRB) staining in parallel cultures at the time of biomarker measurements, indicated as SRB endpoints. For proliferation assays for adherent cell types, individual cell types are cultured at sub-confluence and relative cell numbers quantified by SRB staining at time points optimized for each system (48 h: 3C and CASM3C systems; 72 h: BT and HDF3CGF systems; 96 h: SAg system). SRB was performed by staining cells with 0.1% SRB after fixation with 10% TCA and reading wells at 560 nm.Viability and proliferation of PBMC (T cells) was quantified by Alamar Blue reduction for the SAg and BT systems. For PBMC viability (referred to as PBMC Cytotoxicity within the assay endpoint names), cells were plated (75,000/well in a 96-well plate) and then chemical samples added for 1 h before addition of activators, SEB and TSST-1 (20 ng/mL final concentration each). Cells were incubated for 90 h. Then, Alamar Blue (20 uL/well) (Invitrogen, Cat DAL1100) was added for 6 h, and the plates were read with a fluorescence microplate reader at 546/580 nm (excitation/emission). For PBMC proliferation, cells were plated and activated as above but incubated for only 16 h prior to addition of Alamar Blue. Plates were read after 6 h.

**Q.** With `c1ccc2c(c1)-c1cccc3cccc-2c13` as the molecule, how does the outcome read?
**A.** inactive

**Q.** Which outcome does the source give for `CC(C)(C)C(O)(CCc1ccc(Cl)cc1)Cn1cncn1` (stereo not given) here?
**A.** inactive

**Q.** For `[Cl-].[Cl-].[Hg+2]`, which AC50 is on record?
**A.** 36.8 µM (active)

**Q.** For `Brc1ccc(Oc2ccccc2)cc1`, which outcome is on record?
**A.** inactive

**Q.** With `Nc1cc(Cl)cc(C(=O)O)c1Cl` as the molecule, how does the outcome read?
**A.** inactive

**Q.** For `Nc1ccc(Oc2ccc(N)cc2)cc1`, which outcome is on record?
**A.** inactive

**Q.** `OCCCl` was tested. Which outcome did it give?
**A.** inactive

**Q.** With `CCNS(=O)(=O)C(F)(F)C(F)(F)C(F)(F)C(F)(F)C(F)(F)C(F)(F)C(F)(F)C(F)(F)F` as the molecule, how does the AC50 read?
**A.** 5.71 µM (active) and 24.7 µM (active) and 20.2 µM (active)

**Q.** With `O=C(Nc1ccccc1)c1ccccc1I` as the molecule, how does the outcome read?
**A.** inactive

**Q.** For `CC(C)N(Cc1ccccc1)C(=O)C(C)(C)C`, which outcome is on record?
**A.** inactive

**Q.** With `ClCCOCCCl` as the molecule, how does the outcome read?
**A.** inactive

**Q.** Which outcome does the source give for `CCCCOC(=O)c1ccccc1C(=O)OCc1ccccc1` here?
**A.** inactive

**Q.** How did the AC50 turn out when `Nc1ccc(Cl)cc1N` was run?
**A.** 3.65 µM (active)

**Q.** For `Oc1ccccc1Cl`, which outcome is on record?
**A.** inactive

**Q.** Which outcome does the source give for `Cc1cc(N=Nc2ccccc2C)ccc1N` here?
**A.** inactive

**Q.** `Cc1ccc(N)c(N)c1` was tested. Which outcome did it give?
**A.** inactive

**Q.** Which outcome does the source give for `CC(C)(C)OOC(C)(C)CCC(C)(C)OOC(C)(C)C` here?
**A.** inactive

**Q.** Which outcome does the source give for `c1ccc2c(c1)oc1ccccc12` here?
**A.** inactive

**Q.** Which outcome does the source give for `C1=Cc2cccc3cccc1c23` here?
**A.** inactive

**Q.** For `CCN(CC)CCO`, which outcome is on record?
**A.** inactive

**Q.** With `COc1cc(C=O)cc2c1[C@H](COC(N)=O)[C@]1(OC(C)=O)ON2C[C@H]2[C@@H]1N2C(C)=O` as the molecule, how does the AC50 read?
**A.** 13.2 µM (active)

**Q.** For `CO[C@@H]1[C@H](OC(=O)NC(=O)CCl)CC[C@]2(CO2)[C@H]1[C@@]1(C)O[C@@H]1CC=C(C)C`, which outcome is on record?
**A.** inactive

**Q.** `Nc1ccc(N=Nc2ccccc2)cc1` was tested. Which outcome did it give?
**A.** inactive

**Q.** Which outcome does the source give for `C[N+](C)(C)CC1CO1` (stereo not given) here?
**A.** inactive

**Q.** Which outcome does the source give for `Cc1ccc(N)cc1` here?
**A.** inactive

**Q.** Which AC50 does the source give for `ClC1=C(Cl)C2(Cl)C3C(Cl)C=CC3C1(Cl)C2(Cl)Cl` (stereo not given) here?
**A.** 31.8 µM (active)

**Q.** Which outcome does the source give for `CC(O)CCO` (stereo not given) here?
**A.** inactive

**Q.** With `CC(C)(OOC(C)(C)c1ccccc1)c1ccccc1` as the molecule, how does the AC50 read?
**A.** 31.6 µM (active)

**Q.** With `O=C(O)C1C2CCC(O2)C1C(=O)O` (stereo not given) as the molecule, how does the outcome read?
**A.** inactive

**Q.** `CCC[CH2][Sn]([Cl])([CH2]CCC)[CH2]CCC` was tested. Which AC50 did it give?
**A.** 0.148 µM (active)

**Q.** For `COC(=O)Nc1nc2ccccc2[nH]1`, which outcome is on record?
**A.** inactive

**Q.** How did the AC50 turn out when `Oc1ccc2ccc3cccc4ccc1c2c34` was run?
**A.** 31.9 µM (active)

**Q.** `N#CC(Br)Br` was tested. Which outcome did it give?
**A.** inactive

**Q.** Which outcome does the source give for `Nc1ccc([N+](=O)[O-])cc1` here?
**A.** inactive

**Q.** `CNC(=O)Oc1cccc2c1OC(C)(C)C2` was tested. Which outcome did it give?
**A.** inactive

**Q.** Which AC50 does the source give for `O=C(N[C@H](c1ccccc1)[C@@H]1CN2CCC1CC2)c1c(Cl)ccc(C(F)(F)F)c1Cl` here?
**A.** 29.7 µM (active)

**Q.** With `CN(C)c1ccccc1` as the molecule, how does the outcome read?
**A.** inactive

**Q.** Which AC50 does the source give for `Clc1ccc(C(c2ccc(Cl)cc2)C(Cl)(Cl)Cl)cc1` here?
**A.** 25.5 µM (active)

**Q.** With `O=P(OCCCl)(OCCCl)OCCCl` as the molecule, how does the outcome read?
**A.** inactive

**Q.** Which outcome does the source give for `CCOC(=O)[C@]1(c2ccccc2)Oc2ccccc2[C@@H]1N` here?
**A.** inactive

From PubChem BioAssay (EPA / NIEHS)
